Consider 33 molecules from the supplement of paper PMC10600219.

Counter-ions that a name gives are not always drawn. Over roughly 2,800 compounds, “cell viability relative to vehicle” has its median near 0.98; the lowest 2% begin near 0.45. The sample as a whole holds a higher share of the lowest values than the screen did.

The experiment relates to NCI-H2228 alectinib-DTP. Put plainly: cell viability relative to vehicle (fraction of vehicle); NCI-H2228 is an ALK-positive lung cancer line and DTP means drug-tolerant persister; higher = less growth inhibition. As to conditions: 100 nM; treatment time 6 days. In short, it runs like this:
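Values give cell viability as a fraction of vehicle-treated cells. Parental and drug-tolerant persister NCI-H2228 cells (persisters made with 1000 nM of a targeted drug for 13 days) were exposed in 384-well plates to the 3114-agent TargetMol anti-cancer compound library at 100 nM, with DMSO as vehicle. ATP was then read after 6 days by the CellTiter-Glo 3D Cell Viability Assay.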
`COCc1c(-c2ccc(NC(=O)Nc3cc(C(F)(F)F)ccc3F)c(F)c2)c2c(N)ncnn2c1CN1CCOCC1`: the cell viability came to 0.632.
To `C[C@@H]1CC[C@@]2(NC1)O[C@H]1C[C@H]3[C@@H]4CC=C5C[C@@H](O[C@@H]6O[C@H](CO)[C@@H](O[C@@H]7O[C@@H](C)[C@H](O)[C@@H](O)[C@H]7O)[C@H](O)[C@H]6O[C@@H]6O[C@@H](C)[C@H](O)[C@@H](O)[C@H]6O)CC[C@]5(C)[C@H]4CC[C@]3(C)[C@H]1[C@@H]2C` [Solamargine] belongs 1.06; to `CNC(=O)c1cccc(-c2ccc3c(N4CCOC[C@@H]4C)nc(N4CCOC[C@@H]4C)nc3n2)c1` [Vistusertib], 0.594; to `COc1ccc(-c2ccc3c(N4CCOC[C@@H]4C)nc(N4CCOC[C@@H]4C)nc3n2)cc1CO`, 0.377.
To `COc1ccc(-c2ccc3c(N4CCOCC4)nc(N4C[C@@H](C)O[C@@H](C)C4)nc3n2)cc1CO` belongs 0.765.
For `COc1ccc([C@@H]2OC[C@H]3[C@@H]2CO[C@@H]3c2ccc3c(c2)OCO3)cc1OC` [Fargesin], the cell viability turned out to be 1.11.
Molecule `NCCNc1ccc(NCCN)c2c1C(=O)c1ccncc1C2=O` [Pixantrone dimaleate] came in with a cell viability of 0.661.
Molecule `O=C1c2c(O)ccc(O)c2C(=O)c2c(NCCNCCO)ccc(NCCNCCO)c21` [Mitoxantrone] gave a cell viability of 0.386.
To `O=C1c2cccc(O)c2C(=O)c2c(O)cccc21` [Antrapurol] belongs 0.878; to `CC(C)=CCc1c(O)ccc(C(=O)/C=C/c2ccc(O)cc2)c1O` [Isobacachalcone], 1.01.
To `Cc1ccc([N+](=O)[O-])cc1S(=O)(=O)N(C)/N=C/c1cnc2ccc(Br)cn12` belongs 0.172; to `Cc1ccc([N+](=O)[O-])cc1S(=O)(=O)N(C)/N=C/c1cnc2ccc(Br)cn12` [PIK-75  hydrochloride], 0.201.
`CC(C)n1cnc2c(NCc3ccccc3)nc(NCCCO)nc21` [Bohemine] displayed a cell viability of 0.951.
As for `C=CCSC[C@H](N)C(=O)O` [S-allyl-L-cysteine], the figure is 1.06; as for `CC(C)=CC[C@H](O)C1=CC(=O)c2c(O)ccc(O)c2C1=O` [Alkannin], 0.957.
As for `CC1=C(C(=O)Nc2ccc3[nH]ncc3c2)C(c2ccc(F)c(C(=O)NCc3ccccn3)c2)NC(=O)N1` (stereo not drawn), the figure is 1; as for `CO[C@@H](C)Cn1c(=O)n(C)c2cnc3ccc(-c4cncc(C(C)(C)O)c4)cc3c21`, 0.513; as for `Cn1c(=O)n(-c2ccc(C(C)(C)C#N)cc2)c2c3cc(-c4cnc5ccccc5c4)ccc3ncc21` [Dactolisib], 0.435.
To `CC(C)(C#N)c1ccc(N2C(=O)OCc3cnc4ccc(-c5cnc6ccccc6c5)cc4c32)cc1` belongs 0.925; to `O[C@@H]1[C@@H](O)[C@@H](OC/C=C/c2ccccc2)O[C@H](CO[C@@H]2OC[C@H](O)[C@H](O)[C@H]2O)[C@H]1O` [Rosavin], 0.944; to `C[C@@H]1CC(=O)Nc2cccc(-c3ccc4c(c3)c(-c3cnn(C)c3)nn4C)c2N1`, 1.01.
`O=C(Nc1nc(-c2ccc(O)c(O)c2)c(-c2ccccc2)s1)c1ccc(O)c(O)c1` yielded a cell viability of 1.03.
As for `CS(=O)(=O)Nc1cc(-c2ccc3ncnc(Nc4ccc(F)c(Cl)c4)c3c2)cnc1Cl`, the figure is 0.997; as for `CCCS(=O)(=O)Nc1ccc(F)c(C(=O)c2c[nH]c3ncc(-c4ccc(Cl)cc4)cc23)c1F` [Vemurafenib], 1.12; as for `COc1ncc(-c2ccc3nccc(-c4ccnnc4)c3c2)cc1NS(=O)(=O)c1ccc(F)cc1F` [Omipalisib], 0.261.
As for `Nc1ccccc1C(=O)C[C@H](N)C(=O)O` [L-Kynurenine], the figure is 0.987.
To `N#CCC(C1CCCC1)n1cc(-c2ncnc3[nH]ccc23)cn1` (stereo not drawn) belongs 1.16; to `CN1CCN(c2cc(-c3ccccc3)nc(N)n2)CC1`, 1.09.
`COC(=O)c1ccc([C@H]2c3[nH]c4ccccc4c3C[C@H](C(=O)OC)N2C(=O)CCl)cc1` registered a cell viability of 0.0417.
To `CN1CC(=O)N2[C@H](c3ccc4c(c3)OCO4)c3[nH]c4ccccc4c3C[C@@H]2C1=O` [Tadalafil] belongs 0.916; to `COC(=O)[C@@H]1[C@H]2C[C@H]3c4[nH]c5ccccc5c4CCN3C[C@@H]2CC[C@@H]1O` [Yohimbine hydrochloride], 1.22; to `CCCNC(=O)c1cn2ncnc(Nc3cc(C(=O)NC4CC4)ccc3C)c2c1C`, 1.03.
As for `COc1ccc(-c2ccccc2)cc1NS(=O)(=O)c1cc(Cl)cc(Cl)c1O`, the figure is 0.883.
